IMPase inh – membrane-permeable compound that blocks inositol monophosphatase | P97697 | CHO-M1 cells, IP1 accumulation, HTRF TR-FRET ratio | inhibition (IP1 accumulation), % at 46.1 µM | 120,000 tested, under 10 active; active means well fitted curve in the direction sought with a large enough effect in the signal ratio, not every such curve was filed as active; inconclusive means small, poorly fitted or top-dose-only effect, or a change in a side signal; inactive means no such curve, though single readings can be large or run the other way; the % refers to the signal ratio;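 further: cells stimulated with carbachol in lithium chloride buffer; plate controls were DMSO basal wells for no effect and reference inhibitor wells for full effect; higher means more IMPase inhibition seen as more IP1 and lower FRET ratio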
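Seeded CHO-M1 cells were dosed with compound at up to 46 uM, stimulated with carbachol for 30 min, then lysed in IP-One detection reagents. Higher IP1 lowers the TR-FRET signal.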
ALOX12 inhib – blocks human 12-lipoxygenase activity; P18054; purified 12-hLO, xylenol orange hydroperoxide absorbance; Potency, µM (top dose mostly 57.1 µM), without a hit: at the highest dose activity change, negative = inhibition, most hits filed as inhibitors; hit rate 0.12% among 150,000; AID 1452; further: potency means the concentration at half of the fitted maximal effect; nearly all actives have a fitted effect of over 55% in size
Target sequence (P18054 whole entry, looked up): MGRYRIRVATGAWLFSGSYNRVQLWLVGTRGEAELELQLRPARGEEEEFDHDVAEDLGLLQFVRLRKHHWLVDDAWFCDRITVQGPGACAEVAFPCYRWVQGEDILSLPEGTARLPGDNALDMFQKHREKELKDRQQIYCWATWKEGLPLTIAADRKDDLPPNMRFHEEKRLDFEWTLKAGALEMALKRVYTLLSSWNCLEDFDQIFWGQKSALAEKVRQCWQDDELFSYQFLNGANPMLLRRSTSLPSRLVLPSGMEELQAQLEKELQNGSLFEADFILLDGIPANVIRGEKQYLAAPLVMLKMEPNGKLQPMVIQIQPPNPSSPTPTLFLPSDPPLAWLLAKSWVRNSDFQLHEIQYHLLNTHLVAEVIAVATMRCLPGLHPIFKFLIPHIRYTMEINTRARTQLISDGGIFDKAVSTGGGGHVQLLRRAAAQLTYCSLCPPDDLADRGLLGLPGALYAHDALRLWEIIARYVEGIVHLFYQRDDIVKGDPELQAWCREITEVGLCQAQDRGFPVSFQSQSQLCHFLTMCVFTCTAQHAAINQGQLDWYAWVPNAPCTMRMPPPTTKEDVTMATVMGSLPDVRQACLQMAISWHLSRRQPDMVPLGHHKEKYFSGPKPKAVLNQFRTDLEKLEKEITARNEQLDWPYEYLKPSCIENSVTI
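Purified human 12hLO (150 nM final) was preincubated with compounds for 15 min at room temperature in 25 mM Hepes pH 7.0, 0.01% Triton X-100, then reacted with 40 uM arachidonic acid for 30 min. Hydroperoxide was detected with ferrous iron/xylenol orange.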
IMPase Li inh – IMPase inhibition in cells with lithium potentiation; CHO-M1 cells, IP1 TR-FRET (IP-One), carbachol + lithium; Potency, µM (doses to about 59.4 µM), for inactives: top-dose activity, negative = IMPase inhibition, usual class: inhibitors; hit rate 0.35% among 210,000; AID 1457;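 further: IP1 builds up when IMPase is blocked and the TR-FRET signal falls; potency means the concentration at half of the fitted maximal effect; plate controls were basal vehicle for no effect and high inhibitor control for full effect; nearly all actives have a fitted effect of over 50% in size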
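CHO cells stably expressing M1 receptor (2000/well) were cultured 16–30 h, then exposed to compounds with a small lithium addition for 30 min at 37C. IP1 was measured by TR-FRET competition; AC50 from Hill fits.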
PNC inhibitor – blocks assembly of the perinucleolar compartment. PC3M PTB-GFP, PNC prevalence imaging, 16 h; stronger effect = lower value. activity change (PNC), negative = inhibition, % at 10 µM. hit rate 3.1% among 140,000. AID 2417;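 active means readout at or below -70, meaning at least 70% loss of cells showing the perinucleolar compartment, a nuclear body marking cancer cells; inconclusive means readout between -30 and a set limit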;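 further: plate controls were DMSO wells for no effect and camptothecin positive control wells for full effect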
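PC3M cells stably expressing PTB-GFP, 750–1000 cells/well, treated 16 h at 37 °C with compound (23 nl of library stock), in duplicate. After paraformaldehyde fixation and Hoechst stain, imaged at 20x; PNC prevalence scored by image analysis.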
* = called active by the depositor; u = inconclusive; x = no result shown; [ ] = dose if it differs, or a comment. The full list was thinned out, with hits kept by preference. Unless noted, the call rests on the fitted dose curve; in most records, active means well fitted curve in the direction sought with a large enough effect; inconclusive means small, poorly fitted or top-dose-only effect, or another doubt; inactive means no such curve, though single readings can be large; an effect the other way counts as inactive or inconclusive. Unless noted, on the % scale 0 is the no-effect control and ±100 the full control effect.

SMILES | IMPase inh | ALOX12 inhib | IMPase Li inh | PNC inhibitor
S=C(NCc1ccc2c(c1)OCO2)NC1CC1 | x | x | -8.4% | x
Cc1cc(C(=O)NCC(c2ccco2)N(C)C)no1 (stereo unspecified) | 1.6 | -0.5% | -0.8% | -92.8*
Cc1ccc(/C=N\NC(=O)c2cc(OCC(F)(F)F)ccc2OCC(F)(F)F)cc1 | -12.6 | 4.6% | -0.5%[38.3 µM] | u
Cc1ccc(NC(=O)COc2ncnc3c(Cl)cc(Cl)cc23)cc1[N+](=O)[O-] | x | -3.9% | 5.8% | 60.7
O=C(NC1CC1)c1ccc(CSCc2cccc(F)c2)o1 | -6.2 | -1.6% | 0.5%[38.3 µM] | -105.7*
O=C(O)c1ccc(NS(=O)(=O)c2ccc3nnn(O)c3c2)cc1 | 3.4 | 4.9% | 31.8%[38.3 µM] | -107.3*
O=c1c(-c2cc(F)cc(F)c2)nc2cnc(N3CCOCC3)nc2n1C1CC1 | x | -3.6% | 8.91µM* | x
CSc1nc(-c2ccc(C)cc2)nc(C(Cl)Cl)n1 | -4.2 | -1.0% | 5.3%[38.3 µM] | -106.0*
O=C(CN1CC(c2ccccc2)CC1=O)OCc1ccccc1F (stereo unspecified) | 17.3 | -2.2% | 53.1%[38.3 µM] | -90.9*
O=C1OC(=O)c2cc([N+](=O)[O-])ccc21 | x | -0.3% | -13.4% | x
O=C(c1cc(-c2cccc(O)c2)on1)N1CCCCC1 | 8.9 | -1.2% | 19.2%[38.3 µM] | u
CCOC(=O)C1=C(C)NC(=O)NC1c1ccoc1 (stereo unspecified) | -0.3 | 3.7% | -1.8%[38.3 µM] | 15.9
CC(C)(C)C1CCc2c(C(=O)NNC(=O)CCCC(=O)O)csc2C1 (stereo unspecified) | x | 0.8% | 1.6% | 27.5
O=C(O)C1C2C=CC(O2)C1C(=O)NCc1ccc2c(c1)OCO2 (stereo unspecified) | 10.7 | -1.7% | -6.9% | -20.6
Cc1cccc(C(=O)Nc2cccc(C(=O)N3CCOCC3)c2)c1 | -12.1 | -1.5% | 8.5%[38.3 µM] | -107.5*
CC(=O)[C@@H]1CC[C@@H]2[C@@H]3CC=C4C[C@H](OS(=O)(=O)O)CC[C@@]4(C)[C@H]3CC[C@]21C | -0.9 | 2.7% | x | x
COc1ccccc1N1CCN(/N=C\c2sccc2C)CC1 | x | x | 3.4% | x
O=C(Nc1ccc2c(c1)OCCO2)C1CCN(S(=O)(=O)c2cccc3nsnc23)CC1 | -1.5 | 1.5% | -1.8%[38.3 µM] | -80.8*
CC(C)(C(=O)O)c1ccc([C@@H](O)CCCN2CCC(C(O)(c3ccccc3)c3ccccc3)CC2)cc1 | x | 2.6% | x | x
Cc1ccnc(NC(=O)C2CCN(S(=O)(=O)c3cccc4nsnc34)CC2)c1 | -2.9 | -1.6% | 0.9% | u
CC(C)N(Cc1nc(-c2ccccc2)no1)C(=O)CN1C(=O)c2ccccc2C1=O | 12.2 | 0.1% | 8.1% | -100.0*
Cc1ccccc1NC(=O)CSc1nc(N)c(C#N)c(-c2cccs2)c1C#N | u | -5.8% | 5.01µM* | u
Cc1nnc(C)n1/N=C/c1ccccc1 | 5.0 | 3.8% | -9.8%[38.3 µM] | 24.3
Cc1cccc(C)c1OCc1nc2ccccc2c(=O)n1/N=C/c1c[nH]c2ccccc12 | 2.1 | -5.7% | x | u
Cc1c(Cl)c([N+](=O)[O-])nn1CC(=O)NC12CC3CC(CC(C3)C1)C2 | -7.0 | -7.3% | 57.1%[38.3 µM] | -29.4
SMILES | IMPase inh | ALOX12 inhib | IMPase Li inh | PNC inhibitor
NC(=O)C1CCN(C(=O)CSc2nc3ccccc3o2)CC1 | 2.5 | -3.1% | 0.5% | -127.9*
CCOC(=O)N/N=C/c1c(C)nn(-c2cccc(C(F)(F)F)c2)c1Cl | 7.5 | -0.9% | 9.3% | -83.1*
O=C(NNc1nc2cc3c(cc2s1)OCCO3)c1ccc(F)cc1 | x | x | 1.7% | x
O=C(NNC1CC(=O)N(c2ccc(Cl)cc2)C1=O)c1ccccc1Cl (stereo unspecified) | x | x | 2.2% | x
Cc1ccc2[nH]c(-c3ccccc3)cc(=O)c2c1 | 4.4 | -2.2% | -17.1%[38.3 µM] | -111.0*
Cc1cccnc1N(C(=O)Nc1cccc(Cl)c1)C1=NCC(C)(C)S1 | x | -3.8% | -1.2% | -26.7
Cc1ccc(C2(c3noc(CN4CCC(c5ccncc5)CC4)n3)CCCC2)cc1 | x | x | 24.3% | x
Cc1nc(NC(=O)CSc2nc3cccnc3n2C2CCCCC2)sc1C | -4.6 | 0.1% | -29.3%[38.3 µM] | -124.9*
CN(C)c1ccc(-c2nc3ccccn3c2/N=C/c2ccc(Br)cc2)cc1 | x | -12.7% | 30.1% | -112.2*
Cc1cc(C)nc(/N=C(/NC(=O)Nc2cccc(Cl)c2)Nc2ccccc2)n1 | -10.1 | -14.1% | 0.1%[38.3 µM] | 23.3
C/C(=N\NC(=O)C(c1ccccc1)c1ccccc1)c1ccccn1 | x | 5.6% | 0.2% | -80.6*
O=C1c2ccccc2C(Nc2ccc(S(=O)(=O)N3CCOCC3)cc2)N1c1ccccn1 (stereo unspecified) | 4.2 | -4.3% | 5.4%[38.3 µM] | -15.2
Cc1cc(C)c(C(N)=O)c(Nc2cccc(Cl)c2)n1 | -7.5 | -7.9% | -3.7% | -100.0*
O=C(OC1CCOC1=O)c1cc(-c2ccc(Br)cc2)nc2ccccc12 (stereo unspecified) | -13.6 | -0.5% | -15.5% | -119.2*
CCCOc1ccc(N)cc1N | 27.2 | -10.3% | 24.3%[38.3 µM] | -127.5*
CCOC(=O)c1c(NC(=O)CC(C)C)sc(C(C)=O)c1C | 6.2 | -1.1% | 7.5% | -100.0*
CCCCCCCCC(=O)NC(NC(=S)N1CCOCC1)C(Cl)(Cl)Cl (stereo unspecified) | 7.3 | -9.1% | 5.7% | -100.0*
CCCCCNc1nc(-c2ccccc2)cs1 | 7.9 | -8.1% | 22.1%[38.3 µM] | 19.2
O=C(c1cccc(F)c1)N1CCC2(CCCN(Cc3ccccc3)C2)CC1 | x | 0.7% | 27.2% | x
O=c1cnc2cncnc2n1Cc1ccccc1Cl | x | x | 9.8% | x
O=C(COC(=O)C1CC1)c1c[nH]c2ccccc12 | 2.7 | -3.3% | 11.6%[38.3 µM] | -80.2*
CCSC1=C(C#N)C2(CCCC2)C(C#N)=C(N)N1 | -8.6 | -7.1% | 7.6%[38.3 µM] | -81.2*
CCOc1cc(C)c(Cl)cc1S(=O)(=O)NCc1ccc2c(c1)OCO2 | 6.9 | -9.3% | 5.8%[38.3 µM] | -113.4*
COC(=O)[C@H](N)Cc1ccc(Cl)cc1 | 0.1 | -3.3% | x | x
Cc1cc2n(n1)SC(Nc1cc(Cl)ccc1Cl)N2 (stereo unspecified) | 0.0 | u | 3.8% | -100.0*
SMILES | IMPase inh | ALOX12 inhib | IMPase Li inh | PNC inhibitor
CCCn1cc(NC(=O)c2cc3n(n2)C(C(F)(F)F)CC(c2ccccc2)N3)cn1 (stereo unspecified) | 2.7 | 1.4% | 5.5%[38.3 µM] | -87.3*
COc1cc(NC(=O)CN2CC(c3ccccc3)CC2=O)cc(OC)c1 (stereo unspecified) | -6.1 | -4.1% | 9.3% | -9.4
CC(CC(=O)O)(CC(=O)O)c1ccccc1 | x | 3.7%[11.4 µM] | 4.9% | x
O=S(=O)(c1ccccc1)N1N=C(c2cccs2)CC1c1ccc(F)cc1 (stereo unspecified) | 4.7 | 2.6% | 10.9%[38.3 µM] | u
CC(C)(C)N1CC(COc2ccccc2)OC1=O (stereo unspecified) | -2.5 | -1.1% | 2.5% | u
COc1ccccc1C(=O)Nc1ccccc1N1CCN(S(C)(=O)=O)CC1 | 3.3 | 5.7% | 25.8%[38.3 µM] | -90.9*
O=C(Cc1cccc2ccccc12)Nc1ccc(-c2cc3ccccc3oc2=O)cc1 | 3.2[1.84 µM] | 1.3% | -16.8%[38.3 µM] | -82.9*
